# PubChem BioAssay (NCATS)
# Inconclusive results are not listed. A call without a number means that no potency is given here. The source made the active and inactive calls. Calls come from the whole dose curve; as a rule, active = well fitted inhibition curve with a large enough effect; inconclusive = small, poorly fitted or top-dose-only effect; inactive = flat fitted curve, though single readings scatter.
# Target: Dual specificity protein kinase CLK4 (Homo sapiens) (UniProt Q9HAZ1)
# Experiment: qHTS Assay for Inhibitors of CDC-like Kinase 4 (Kinase-Glo Assay) (AID 1770); note: nearly all actives have a fitted effect of over 65% in size
# Conditions: recombinant Clk4, Kinase-Glo ATP depletion luminescence; series mostly up to 66.7 µM
# How it was run: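 Clk4 25 nM, RS peptide 100 uM, ATP 1 uM, pH 7.5 Tris, 10 mM MgCl2, 2.5 mM DTT; 4.5 h RT; ATP depletion read by Kinase-Glo luminescence.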
# Potency is the fitted concentration of half-maximal effect.
# Chain of Dual specificity protein kinase CLK4 (Homo sapiens) (Q9HAZ1 whole entry, looked up): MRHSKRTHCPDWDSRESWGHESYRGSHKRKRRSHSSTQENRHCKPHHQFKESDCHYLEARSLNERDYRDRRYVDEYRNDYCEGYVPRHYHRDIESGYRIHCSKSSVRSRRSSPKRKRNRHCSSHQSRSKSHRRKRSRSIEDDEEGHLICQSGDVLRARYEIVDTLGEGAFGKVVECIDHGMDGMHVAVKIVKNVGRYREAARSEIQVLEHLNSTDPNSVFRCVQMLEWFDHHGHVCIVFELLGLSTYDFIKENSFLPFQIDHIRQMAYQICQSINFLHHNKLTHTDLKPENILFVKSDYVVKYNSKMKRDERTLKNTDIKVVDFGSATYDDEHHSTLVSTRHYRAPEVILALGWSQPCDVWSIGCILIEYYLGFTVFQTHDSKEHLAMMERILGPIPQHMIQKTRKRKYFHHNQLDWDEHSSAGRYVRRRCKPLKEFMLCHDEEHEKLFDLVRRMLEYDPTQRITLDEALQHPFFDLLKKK
row,Compound,Potency
1,Cc1nc2cnc(Oc3cccc(Cl)c3)nc2n(C2CC2)c1=O,inactive
2,CNc1ncncc1-c1ccccc1C(F)(F)F,inactive
3,CC(=O)NCCNc1nc(-c2ccc(C(=O)N(C)C)cc2)nc2ccccc12,inactive
4,COc1ccc(CNc2ccnc(-c3ccc(C(=O)N(C)C)cc3)n2)c(OC)c1,inactive
5,Clc1ccccc1-c1cc(NCCN2CCOCC2)ncn1,inactive
6,COc1ccc(CNc2cc(-c3cccnc3)ncn2)c(OC)c1,8.91 µM (active)
7,CCNc1ncc2nc(-c3ccc(OC)cc3)c(=O)n(CCC#N)c2n1,inactive
8,FC(F)(F)c1ccccc1-c1cncnc1NCc1cccnc1,inactive
9,COc1ncc2nc(-c3cn(C)c4ccccc34)c(=O)n(C)c2n1,inactive
10,CN(C)C(=O)c1ccc(-c2cncnc2NCc2ccccc2)cc1,inactive
11,COc1ccc(-n2c(=O)c(CCc3ccccc3)nc3cncnc32)cc1,inactive
12,Cc1nc2cnc(N(C)C)nc2n(-c2ccccc2)c1=O,inactive
13,COc1ccccc1CNc1ncncc1-c1ccc(C(=O)N(C)C)cc1,12.6 µM (active)
14,COc1ccc(CNc2ncncc2-c2ccccc2C(F)(F)F)c(OC)c1,inactive
15,COCCn1c(=O)c(-c2cccc(C#N)c2)nc2cnc(N3CCOCC3)nc21,inactive
16,CNc1ncncc1-c1ccccc1C,inactive
17,O=c1cnc2cnc(Oc3ccccc3)nc2n1C1CC1,inactive
18,COCCn1c(=O)c(-c2cccc(C#N)c2)nc2cnc(Oc3ccc(OC)cc3)nc21,inactive
19,O=c1c(-c2ccccc2)nc2cncnc2n1-c1ccccc1,inactive

row,Compound,Potency
1,CN(C)C(=O)c1ccc(-c2nccc(N(C)Cc3ccco3)n2)cc1,inactive
2,CS(=O)(=O)Nc1cccc(-c2cc(NCc3cccs3)ncn2)c1,10 µM (active)
3,COc1ccc(-c2nc3cnc(OC)nc3n(C)c2=O)cc1,inactive
4,c1ccc(CNc2ncncc2-c2cccnc2)cc1,inactive
5,CN(C)c1ncc2nc(-c3cccs3)c(=O)n(-c3ccccc3)c2n1,inactive
6,Cn1c(=O)c(-c2ccc(Cl)cc2)nc2cnc(OCc3ccccc3)nc21,inactive
7,COc1cccc(Cn2c(=O)c(-c3ccc(Cl)cc3)nc3cnc(N4CCN(C)CC4)nc32)c1,inactive
8,COc1cccc(Cn2c(=O)c(CCc3ccccc3)nc3cncnc32)c1,inactive
9,Cn1c(=O)c(-c2ccccc2)nc2cnc(Nc3ccccc3)nc21,inactive
10,COc1ncc2ncc(=O)n(C3CC3)c2n1,inactive
11,Cc1cnc(CNc2cc(-c3ccccc3C(F)(F)F)ncn2)cn1,inactive
12,CN(C)C(=O)c1ccc(-c2cncnc2NCc2cccnc2)cc1,inactive
13,COc1ncc2nc(-c3ccc(F)cc3)c(=O)n(CCc3ccccc3)c2n1,inactive
14,N#Cc1cccc(-c2nccc(-n3ccnc3)n2)c1,8.91 µM (active)
15,O=c1c(-c2ccccc2)nc2cnc(Oc3cccc(Cl)c3)nc2n1C1CC1,inactive
16,CNc1nc(-c2cccnc2)nc2ccccc12,4.47 µM (active)
17,Cn1cc(-c2nc3cnc(Oc4ccccc4)nc3n(Cc3cccs3)c2=O)c2ccccc21,inactive
18,COc1cccc(Cn2c(=O)c(-c3ccc(Cl)cc3)nc3cnc(OC)nc32)c1,inactive
